Where “and” joins values, the source holds several entries; their conditions need not be identical. Equal entries are not always repeated. Results filed as inconclusive are left out. Where a call stands in place of a potency, no number is given. More than one record can exist for a structure, and the calls need not agree. Calls of active or inactive are those of the source. Calls follow the shape of the dose curve; as a rule, active = well fitted inhibition curve with a large enough effect in the repeat runs; inconclusive = weak or mixed curves; inactive = no such curve, though single readings can be large or run the other way.
Potency is read from the fitted curve at half-maximal effect.

Cytochrome P450 2C19 (Homo sapiens), sequence (P33261 whole entry, looked up): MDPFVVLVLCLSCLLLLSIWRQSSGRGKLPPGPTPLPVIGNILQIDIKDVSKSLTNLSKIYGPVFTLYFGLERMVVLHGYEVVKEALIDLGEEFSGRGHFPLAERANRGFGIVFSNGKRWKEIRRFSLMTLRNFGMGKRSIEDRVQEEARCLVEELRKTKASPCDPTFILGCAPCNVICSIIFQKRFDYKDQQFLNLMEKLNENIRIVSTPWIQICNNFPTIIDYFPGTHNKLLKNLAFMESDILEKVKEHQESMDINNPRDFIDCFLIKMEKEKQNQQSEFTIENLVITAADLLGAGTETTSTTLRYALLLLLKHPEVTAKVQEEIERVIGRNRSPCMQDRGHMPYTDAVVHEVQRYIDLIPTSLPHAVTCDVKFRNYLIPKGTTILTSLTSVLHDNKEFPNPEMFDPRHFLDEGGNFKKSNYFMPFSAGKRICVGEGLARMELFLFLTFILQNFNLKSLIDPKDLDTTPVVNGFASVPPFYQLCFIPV
Cytochrome P450 2C9 (Homo sapiens), sequence (P11712 whole entry, looked up): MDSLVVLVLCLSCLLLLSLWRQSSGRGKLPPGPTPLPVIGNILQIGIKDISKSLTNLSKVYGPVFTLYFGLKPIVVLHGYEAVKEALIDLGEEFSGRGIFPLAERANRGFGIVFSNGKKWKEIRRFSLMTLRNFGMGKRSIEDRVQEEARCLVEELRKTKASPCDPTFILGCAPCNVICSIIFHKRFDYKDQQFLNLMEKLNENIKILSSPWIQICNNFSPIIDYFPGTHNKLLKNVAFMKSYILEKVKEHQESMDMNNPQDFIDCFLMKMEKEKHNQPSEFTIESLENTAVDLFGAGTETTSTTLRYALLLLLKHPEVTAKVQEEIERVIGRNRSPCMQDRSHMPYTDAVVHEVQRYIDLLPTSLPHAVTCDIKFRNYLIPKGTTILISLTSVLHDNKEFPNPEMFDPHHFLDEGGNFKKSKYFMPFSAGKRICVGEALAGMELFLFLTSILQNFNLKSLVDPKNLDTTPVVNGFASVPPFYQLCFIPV
Cytochrome P450 1A2 (Homo sapiens), sequence (P05177 whole entry, looked up): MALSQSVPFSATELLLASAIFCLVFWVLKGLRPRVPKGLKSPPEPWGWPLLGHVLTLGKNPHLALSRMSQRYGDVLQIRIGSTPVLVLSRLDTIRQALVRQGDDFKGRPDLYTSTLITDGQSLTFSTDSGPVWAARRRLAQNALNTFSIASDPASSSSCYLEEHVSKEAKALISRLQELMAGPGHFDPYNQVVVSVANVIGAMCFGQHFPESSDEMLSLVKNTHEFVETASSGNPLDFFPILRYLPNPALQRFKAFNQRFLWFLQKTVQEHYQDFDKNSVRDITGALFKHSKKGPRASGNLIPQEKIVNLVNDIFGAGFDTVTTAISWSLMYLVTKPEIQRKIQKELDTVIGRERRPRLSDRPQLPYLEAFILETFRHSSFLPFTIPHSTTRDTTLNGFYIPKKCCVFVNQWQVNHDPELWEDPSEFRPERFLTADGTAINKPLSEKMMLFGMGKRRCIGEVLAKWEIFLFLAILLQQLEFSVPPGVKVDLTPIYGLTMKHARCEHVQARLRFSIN

One test addresses Cytochrome P450 2C19 (Homo sapiens) (UniProt P33261). The test is described as follows: Cytochrome P450 Family 2 Subfamily C Member 19 (CYP2C19) small molecule antagonists: luciferase reporter qHTS assay (AID 1671197). Also: nearly all actives have a fitted effect of over 65% in size. The following applies: P450-Glo CYP2C19 enzyme, luciferin luminescence, 1 h; series mostly up to 115 µM. Summed up: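 Luminescent readout of CYP2C19 activity: luciferin product detected 20 min after adding detection reagent. Before that, compound and enzyme-substrate mix preincubated 10 min at room temperature; NADPH-regenerating system started a 1 h, 37C reaction. Ketoconazole as positive control.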
Regarding `Nc1ccccc1N`, the Potency was 40.9 µM (active) and 17.8 µM (active).

As to `Brc1cc(Oc2cc(Br)c(Br)c(Br)c2Br)c(Br)c(Br)c1Br`, the Potency was 10.1 µM (active) and inactive.

With `Nc1ccc(S(=O)(=O)Nc2cnc3ccccc3n2)cc1`, the Potency was 39.9 µM (active).

In the case of `c1ccc2cc(Nc3ccc(Nc4ccc5ccccc5c4)cc3)ccc2c1`, the Potency result is “inactive”.

As for `C[C@]12CC[C@H]3[C@@H](CCC4=CC(=O)CC[C@@]43C)[C@@H]1CC[C@@H]2C(=O)CO`, the Potency was 7.1 µM (active) and 8.71 µM (active).

Turning to `O=C1c2cccc(O)c2C(=O)c2c(O)cccc21`, the Potency was 28.6 µM (active) and 38.9 µM (active).

Regarding `Oc1ccc(O)cc1`, the Potency entry was “inactive”.

As for `OC(CCl)CCl`, the Potency result was “inactive”.

`CCC(C)OC(=O)c1ccc(O)cc1` (stereo not drawn): the Potency was 35.8 µM (active) and 25.2 µM (active).

For the molecule `COc1cccc2c1C(=O)c1c(O)c3c(c(O)c1C2=O)C[C@@](O)(C(=O)CO)C[C@@H]3O[C@H]1C[C@H](N)[C@H](O)[C@H](C)O1`, the Potency result was “inactive”.

Turning to `c1ccc2c(c1)Oc1ccccc1S2`, the Potency result is “inactive and 71 µM (active)”.

As for `Cc1ccc(C(=O)c2cc(O)c(O)c([N+](=O)[O-])c2)cc1`, the Potency result was “inactive”.

With `COc1ccc(OC)c(C(O)CNC(=O)CN)c1` (stereo not drawn), the Potency was 20 µM (active) and 24.5 µM (active).

In the case of `COC(=O)CCC(=O)OC`, the Potency result is “inactive”.

With `O=[N+]([O-])c1ccc2c(c1)Cc1ccccc1-2`, the Potency is 22.4 µM (active) and 20 µM (active).

As to `Cc1ccc(C)c(O)c1C`, the Potency result was “inactive”.

In the case of `CCCCCCCCCCCO`, the Potency is 20.5 µM (active) and inactive.

With `CCCCOCCOCCOCCO`, the Potency result was “inactive”.

As to `CC(C)=CCCC(C)CCO` (stereo not drawn), the Potency entry was “inactive and 50.2 µM (active)”.

As for `CCC(C)c1ccccc1O` (stereo not drawn), the Potency entry was “inactive”.

Regarding `CC(CCC(=O)O)(c1ccc(O)cc1)c1ccc(O)cc1`, the Potency is 71.8 µM (active) and 35.6 µM (active).

The next test has as its target Cytochrome P450 2C9 (Homo sapiens) (UniProt P11712). The test is described as follows: Cytochrome P450 Family 2 Subfamily C Member 9 (CYP2C9) small molecule antagonists: luciferase reporter qHTS assay (AID 1671198). Also: nearly all actives have a fitted effect of over 50% in size. The settings on record: P450-Glo CYP2C9 enzyme assay, luciferin luminescence; series mostly up to 115 µM. Summed up:
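P450-Glo proluciferin substrate with CYP2C9 enzyme; 10 min RT preincubation, then NADPH regeneration 1 h at 37C; luciferin detection reagent 20 min RT, luminescence in relative luminescence units.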
Consider `Nc1ccc(S(=O)(=O)Nc2cnc3ccccc3n2)cc1`, for which the Potency was 11.2 µM (active) and 15.5 µM (active).

Regarding `c1ccc2cc(Nc3ccc(Nc4ccc5ccccc5c4)cc3)ccc2c1`, the Potency result is “inactive”.

Take `C[C@]12CC[C@H]3[C@@H](CCC4=CC(=O)CC[C@@]43C)[C@@H]1CC[C@@H]2C(=O)CO`: the Potency was 39.9 µM (active) and 27.5 µM (active).

In the case of `Cc1cc2nc3c(=O)[nH]c(=O)nc-3n(C[C@H](O)[C@H](O)[C@H](O)CO)c2cc1C`, the activity change, negative = inhibition was -0.762% [at 23.6 µM] (inactive).

In the case of `Cn1cnc([N+](=O)[O-])c1Sc1ncnc2nc[nH]c12`, the Potency result was “inactive”.

Turning to `OC(CCl)CCl`, the Potency result is “inactive”.

For `O=C(/C=C/C=C/c1ccc2c(c1)OCO2)N1CCCCC1`, the Potency was 12.7 µM (active) and 35.6 µM (active).

Consider `O=C=Nc1ccc(Cc2ccc(N=C=O)cc2)cc1`, for which the Potency is 6.98 µM (active).

`Nc1ncn([C@@H]2O[C@H](CO)[C@@H](O)[C@H]2O)c(=O)n1`: the Potency entry is “inactive”.

For `COC(=O)CCC(=O)OC`, the Potency entry is “inactive”.

`CCCC(=O)O`: the Potency result is “inactive”.

Regarding `COc1cc([C@@H]2c3cc4c(cc3[C@H](O)[C@H]3COC(=O)[C@H]23)OCO4)cc(OC)c1OC`, the Potency is 2.83 µM (active) and 2.19 µM (active).

On to `Cc1[nH]c(=O)c(C#N)cc1-c1ccncc1`, for which the Potency was 29.1 µM (active).

On to `O=c1oc(=O)c2cc3c(=O)oc(=O)c3cc12`, for which the Potency entry is “inactive”.

As to `CCCCOCCOCCOCCO`, the Potency result is “inactive”.

In the case of `CC(C)=CCCC(C)CCO` (stereo not drawn), the Potency entry is “inactive”.

The next test concerns the target Cytochrome P450 1A2 (Homo sapiens) (UniProt P05177). The test is described as follows: Cytochrome P450 Family 1 Subfamily A Member 2 (CYP1A2) small molecule antagonists: luciferase reporter qHTS assay (AID 1671199). Also: nearly all actives have a fitted effect of over 50% in size. The following applies: P450-Glo CYP1A2 enzyme, luciferin luminescence, 1 h; series mostly up to 115 µM. Summed up: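 Read-out is luminescence from luciferin detection reagent (20 min) proportional to CYP1A2 activity; compounds in DMSO preincubated 10 min with enzyme and proluciferin substrate, then NADPH regeneration solution, 1 h, room temperature.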
In the case of `Nc1ccccc1N`, the Potency was 2.58 µM (active) and 13.8 µM (active).

`Brc1cc(Oc2cc(Br)c(Br)c(Br)c2Br)c(Br)c(Br)c1Br`: the Potency result was “inactive”.

Consider `O=C1c2cccc(O)c2C(=O)c2c(O)cccc21`, for which the Potency is 9.03 µM (active) and 6.45 µM (active).

Take `Cn1cnc([N+](=O)[O-])c1Sc1ncnc2nc[nH]c12`: the Potency result was “inactive”.

For the molecule `Oc1ccc(O)cc1`, the Potency result was “inactive”.

As to `CCC(C)OC(=O)c1ccc(O)cc1` (stereo not drawn), the Potency was 20.1 µM (active) and 35.6 µM (active).

For the molecule `O=C(/C=C/C=C/c1ccc2c(c1)OCO2)N1CCCCC1`, the Potency is 28.3 µM (active) and 22.4 µM (active).

On to `c1ccc2c(c1)Oc1ccccc1S2`, for which the Potency was 12.8 µM (active) and 8.94 µM (active).

Regarding `O=C=Nc1ccc(Cc2ccc(N=C=O)cc2)cc1`, the Potency result was “inactive”.

For the molecule `Cc1ccc(C(=O)c2cc(O)c(O)c([N+](=O)[O-])c2)cc1`, the Potency result was “inactive”.

As to `COC(=O)C1=C(C)NC(C)=C(C(=O)OCCN(C)Cc2ccccc2)C1c1cccc([N+](=O)[O-])c1` (stereo not drawn), the Potency entry was “inactive”.

`Nc1ncn([C@@H]2O[C@H](CO)[C@@H](O)[C@H]2O)c(=O)n1`: the Potency entry was “inactive”.

`CCCC(=O)O`: the Potency entry was “inactive”.

As to `CC(C)(C)NC(=O)[C@H]1CC[C@H]2[C@@H]3CC[C@H]4NC(=O)C=C[C@]4(C)[C@H]3CC[C@]12C`, the Potency entry is “inactive”.

Regarding `C#C[C@]1(O)CC[C@H]2[C@@H]3CCC4=Cc5oncc5C[C@]4(C)[C@H]3CC[C@@]21C`, the Potency result was “inactive”.

In the case of `COc1cc([C@@H]2c3cc4c(cc3[C@H](O)[C@H]3COC(=O)[C@H]23)OCO4)cc(OC)c1OC`, the Potency was 35.6 µM (active).

Turning to `Cc1[nH]c(=O)c(C#N)cc1-c1ccncc1`, the Potency was 56.4 µM (active) and inactive.

Regarding `O=c1oc(=O)c2cc3c(=O)oc(=O)c3cc12`, the Potency entry is “inactive”.

Take `O=[N+]([O-])c1ccc2c(c1)Cc1ccccc1-2`: the Potency is 2 µM (active) and 8.94 µM (active).

For the molecule `Cc1ccc(C)c(O)c1C`, the Potency was 28.1 µM (active) and 28.3 µM (active).

As to `CC(CCC(=O)O)(c1ccc(O)cc1)c1ccc(O)cc1`, the Potency result is “inactive”.
